Data: publication PMC7862700, “An all-to-all approach to the identification of sequence-specific readers for epigenetic DNA modifications on cytosine”

Key:
Experiment in all cases: DAPPL (digital affinity profiling via proximity ligation, sequencing); 10 mM Tris-HCl pH 7.5, 50 mM NaCl, 1 mM DTT, 4% glycerol, room temperature, 30 min; GST-TFs on glutathione beads, 16-mer random dsDNA library, 0.1% formaldehyde crosslink after washing; high values mean tight binding
Conditions in all cases: protein: recombinant; tags: N-terminal GST; dsDNA, one strand shown
[1] = target: T1, FLI1 (Homo sapiens, UniProt Q01543 1-452)
T1 sequence: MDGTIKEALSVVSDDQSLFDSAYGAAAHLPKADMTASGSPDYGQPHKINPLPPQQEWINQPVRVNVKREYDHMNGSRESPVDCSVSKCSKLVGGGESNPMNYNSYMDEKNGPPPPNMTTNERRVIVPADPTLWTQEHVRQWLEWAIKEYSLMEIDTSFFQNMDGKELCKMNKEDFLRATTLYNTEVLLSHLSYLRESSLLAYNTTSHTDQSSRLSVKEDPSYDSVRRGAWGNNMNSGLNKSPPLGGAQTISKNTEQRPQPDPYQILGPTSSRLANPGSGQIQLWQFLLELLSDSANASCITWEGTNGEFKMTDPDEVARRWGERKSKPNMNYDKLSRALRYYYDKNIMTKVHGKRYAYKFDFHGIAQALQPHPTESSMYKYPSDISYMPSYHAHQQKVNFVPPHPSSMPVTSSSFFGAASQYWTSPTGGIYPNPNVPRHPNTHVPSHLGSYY
How it was run: (§1)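 Pools were built from human transcription factors expressed in yeast as GST fusions, captured on glutathione beads and DNA-barcoded, along with a tag-only sample. Incubation with 200 nmole of a 16-mer random double-stranded DNA library lasted 30 min at room temperature in Tris/NaCl/DTT/glycerol buffer, and was followed by washing, 0.1% formaldehyde crosslinking, proximity ligation, PCR amplification and Illumina NextSeq500 sequencing. Binding signal is the quotient of each hexamer's read frequency for a factor and its frequency for the tag-only sample.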

[2] = target: T2, ELK1 (Homo sapiens, UniProt P19419 1-428)
T2 sequence: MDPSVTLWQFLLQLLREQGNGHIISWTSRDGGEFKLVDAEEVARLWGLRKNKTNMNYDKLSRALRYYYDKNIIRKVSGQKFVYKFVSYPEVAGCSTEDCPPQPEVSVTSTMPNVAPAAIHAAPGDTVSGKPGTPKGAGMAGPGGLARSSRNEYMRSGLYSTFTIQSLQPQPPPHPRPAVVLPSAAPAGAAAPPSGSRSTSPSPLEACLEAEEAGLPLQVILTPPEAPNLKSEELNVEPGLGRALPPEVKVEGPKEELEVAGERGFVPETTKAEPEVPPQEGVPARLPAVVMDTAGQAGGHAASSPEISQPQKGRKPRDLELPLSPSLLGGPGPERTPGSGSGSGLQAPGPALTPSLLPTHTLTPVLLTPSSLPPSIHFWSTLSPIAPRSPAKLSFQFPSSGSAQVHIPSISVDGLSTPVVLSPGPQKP
How it was run: as §1

[3] = target: T3, GABPA (Homo sapiens, UniProt Q06546 1-454)
T3 sequence: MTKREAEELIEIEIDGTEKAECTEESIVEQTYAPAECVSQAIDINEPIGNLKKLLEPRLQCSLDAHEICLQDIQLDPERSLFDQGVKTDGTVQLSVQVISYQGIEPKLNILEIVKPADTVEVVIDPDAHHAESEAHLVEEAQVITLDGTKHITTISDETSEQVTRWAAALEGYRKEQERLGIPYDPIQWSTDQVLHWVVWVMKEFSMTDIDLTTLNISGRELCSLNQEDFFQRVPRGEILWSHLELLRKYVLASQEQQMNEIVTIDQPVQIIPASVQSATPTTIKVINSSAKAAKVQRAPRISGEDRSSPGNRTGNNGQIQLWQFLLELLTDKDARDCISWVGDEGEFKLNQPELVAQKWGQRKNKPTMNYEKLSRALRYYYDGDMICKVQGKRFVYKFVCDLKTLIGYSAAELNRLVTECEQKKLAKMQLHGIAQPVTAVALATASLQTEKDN
How it was run: as §1

[4] = target: T4, ERG (Homo sapiens, UniProt P11308 1-479)
T4 sequence: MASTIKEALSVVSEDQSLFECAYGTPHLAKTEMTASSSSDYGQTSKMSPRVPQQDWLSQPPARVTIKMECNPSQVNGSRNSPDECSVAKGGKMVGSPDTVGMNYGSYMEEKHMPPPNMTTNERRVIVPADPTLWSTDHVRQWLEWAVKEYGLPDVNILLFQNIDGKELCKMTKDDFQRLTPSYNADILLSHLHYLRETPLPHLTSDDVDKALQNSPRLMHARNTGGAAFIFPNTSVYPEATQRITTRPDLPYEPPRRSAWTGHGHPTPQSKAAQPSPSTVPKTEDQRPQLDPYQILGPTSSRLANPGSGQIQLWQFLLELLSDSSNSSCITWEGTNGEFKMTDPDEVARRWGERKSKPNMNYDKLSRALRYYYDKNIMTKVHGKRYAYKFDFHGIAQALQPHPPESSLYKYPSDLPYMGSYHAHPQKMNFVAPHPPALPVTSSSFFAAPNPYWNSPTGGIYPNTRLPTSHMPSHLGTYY
How it was run: as §1

[5] = target: ELF1 (Homo sapiens, UniProt P32519 1-619)
ELF1, sequence (P32519 whole entry): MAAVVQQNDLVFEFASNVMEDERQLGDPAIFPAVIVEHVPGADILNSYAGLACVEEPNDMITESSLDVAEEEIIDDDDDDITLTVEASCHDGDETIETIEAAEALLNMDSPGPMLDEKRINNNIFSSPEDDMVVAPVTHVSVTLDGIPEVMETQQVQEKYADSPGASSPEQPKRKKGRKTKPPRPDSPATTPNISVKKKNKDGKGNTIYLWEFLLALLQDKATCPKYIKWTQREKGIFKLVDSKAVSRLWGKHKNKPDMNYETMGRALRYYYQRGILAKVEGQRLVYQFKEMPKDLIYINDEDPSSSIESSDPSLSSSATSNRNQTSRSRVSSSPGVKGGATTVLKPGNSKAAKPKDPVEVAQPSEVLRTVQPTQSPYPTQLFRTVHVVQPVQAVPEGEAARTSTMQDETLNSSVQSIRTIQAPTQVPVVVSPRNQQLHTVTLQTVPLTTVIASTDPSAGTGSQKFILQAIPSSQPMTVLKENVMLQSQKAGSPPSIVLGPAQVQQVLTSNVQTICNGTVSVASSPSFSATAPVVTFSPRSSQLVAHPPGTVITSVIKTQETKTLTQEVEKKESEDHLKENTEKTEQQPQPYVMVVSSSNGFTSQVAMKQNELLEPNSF
How it was run: as §1

[6] = target: T5, EHF (Homo sapiens, UniProt Q9NZC4 1-300)
T5 sequence: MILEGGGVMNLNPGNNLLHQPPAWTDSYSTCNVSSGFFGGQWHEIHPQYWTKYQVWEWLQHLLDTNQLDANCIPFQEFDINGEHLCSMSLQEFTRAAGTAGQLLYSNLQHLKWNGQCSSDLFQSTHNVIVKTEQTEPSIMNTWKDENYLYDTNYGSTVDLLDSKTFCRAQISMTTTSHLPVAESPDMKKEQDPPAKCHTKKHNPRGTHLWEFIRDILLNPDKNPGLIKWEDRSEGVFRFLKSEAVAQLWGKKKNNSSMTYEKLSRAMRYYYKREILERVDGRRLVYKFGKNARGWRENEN
How it was run: as §1

[7] = target: SPI1 (Homo sapiens, UniProt P17947 1-270)
How it was run: as §1

[8] = target: SPIB (Homo sapiens, UniProt Q01892 1-262)
SPIB, sequence (Q01892 whole entry): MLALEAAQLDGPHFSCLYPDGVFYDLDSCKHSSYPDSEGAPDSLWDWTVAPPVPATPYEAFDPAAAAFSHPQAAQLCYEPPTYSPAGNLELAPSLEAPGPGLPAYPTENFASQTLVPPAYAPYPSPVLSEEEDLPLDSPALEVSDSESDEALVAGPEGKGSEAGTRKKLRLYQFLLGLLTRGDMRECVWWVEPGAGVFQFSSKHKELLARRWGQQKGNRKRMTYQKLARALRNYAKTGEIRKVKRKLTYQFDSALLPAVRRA
How it was run: as §1

[9] = target: T6, ELK3 (Homo sapiens, UniProt P41970 1-407)
T6 sequence: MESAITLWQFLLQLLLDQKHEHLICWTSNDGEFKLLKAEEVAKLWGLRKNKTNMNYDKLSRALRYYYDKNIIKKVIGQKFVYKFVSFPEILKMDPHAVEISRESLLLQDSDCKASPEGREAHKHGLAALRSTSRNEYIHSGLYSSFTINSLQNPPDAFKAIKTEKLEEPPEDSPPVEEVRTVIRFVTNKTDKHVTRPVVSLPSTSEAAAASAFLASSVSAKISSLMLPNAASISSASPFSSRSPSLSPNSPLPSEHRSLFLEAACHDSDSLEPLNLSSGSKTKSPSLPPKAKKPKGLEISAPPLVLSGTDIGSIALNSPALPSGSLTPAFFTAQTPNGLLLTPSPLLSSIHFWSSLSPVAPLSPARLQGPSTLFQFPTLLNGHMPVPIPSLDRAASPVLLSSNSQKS
How it was run: as §1

[10] = target: T7, FEV (Homo sapiens, UniProt Q99581 1-238)
T7 sequence: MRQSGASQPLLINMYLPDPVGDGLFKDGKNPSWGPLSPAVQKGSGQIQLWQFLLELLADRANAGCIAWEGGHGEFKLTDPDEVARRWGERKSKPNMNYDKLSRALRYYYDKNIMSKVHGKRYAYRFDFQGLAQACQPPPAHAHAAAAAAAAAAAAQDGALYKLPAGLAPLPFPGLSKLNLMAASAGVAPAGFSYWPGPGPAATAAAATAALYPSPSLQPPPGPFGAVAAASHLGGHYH
How it was run: as §1

[11] = target: ETV5 (Homo sapiens, UniProt P41161 1-510)
ETV5, sequence (P41161 whole entry): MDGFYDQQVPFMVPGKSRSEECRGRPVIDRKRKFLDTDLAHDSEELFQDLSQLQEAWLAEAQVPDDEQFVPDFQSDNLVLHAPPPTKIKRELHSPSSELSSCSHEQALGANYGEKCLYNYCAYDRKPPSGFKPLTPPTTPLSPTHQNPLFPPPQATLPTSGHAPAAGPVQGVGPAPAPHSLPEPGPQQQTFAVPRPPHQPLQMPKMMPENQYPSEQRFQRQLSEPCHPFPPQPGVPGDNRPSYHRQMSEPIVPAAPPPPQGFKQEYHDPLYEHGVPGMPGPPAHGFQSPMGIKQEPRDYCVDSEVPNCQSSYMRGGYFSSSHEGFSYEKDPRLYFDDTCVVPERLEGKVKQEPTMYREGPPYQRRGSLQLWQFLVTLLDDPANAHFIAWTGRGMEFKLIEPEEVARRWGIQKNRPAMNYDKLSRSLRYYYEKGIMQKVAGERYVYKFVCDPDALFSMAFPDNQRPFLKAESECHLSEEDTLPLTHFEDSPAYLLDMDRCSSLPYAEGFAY
How it was run: as §1

[12] = target: T8, SPIC (Homo sapiens, UniProt Q8N5J4 1-248)
T8 sequence: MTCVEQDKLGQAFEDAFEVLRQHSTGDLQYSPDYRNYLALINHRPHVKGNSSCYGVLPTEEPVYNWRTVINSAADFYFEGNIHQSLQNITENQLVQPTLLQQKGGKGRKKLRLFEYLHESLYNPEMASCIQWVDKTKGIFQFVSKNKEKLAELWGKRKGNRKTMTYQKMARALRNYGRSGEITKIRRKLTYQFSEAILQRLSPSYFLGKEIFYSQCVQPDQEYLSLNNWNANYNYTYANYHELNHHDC
How it was run: as §1

[13] = target: ELF4 (Homo sapiens, UniProt Q99607 1-663)
ELF4, sequence (Q99607 whole entry): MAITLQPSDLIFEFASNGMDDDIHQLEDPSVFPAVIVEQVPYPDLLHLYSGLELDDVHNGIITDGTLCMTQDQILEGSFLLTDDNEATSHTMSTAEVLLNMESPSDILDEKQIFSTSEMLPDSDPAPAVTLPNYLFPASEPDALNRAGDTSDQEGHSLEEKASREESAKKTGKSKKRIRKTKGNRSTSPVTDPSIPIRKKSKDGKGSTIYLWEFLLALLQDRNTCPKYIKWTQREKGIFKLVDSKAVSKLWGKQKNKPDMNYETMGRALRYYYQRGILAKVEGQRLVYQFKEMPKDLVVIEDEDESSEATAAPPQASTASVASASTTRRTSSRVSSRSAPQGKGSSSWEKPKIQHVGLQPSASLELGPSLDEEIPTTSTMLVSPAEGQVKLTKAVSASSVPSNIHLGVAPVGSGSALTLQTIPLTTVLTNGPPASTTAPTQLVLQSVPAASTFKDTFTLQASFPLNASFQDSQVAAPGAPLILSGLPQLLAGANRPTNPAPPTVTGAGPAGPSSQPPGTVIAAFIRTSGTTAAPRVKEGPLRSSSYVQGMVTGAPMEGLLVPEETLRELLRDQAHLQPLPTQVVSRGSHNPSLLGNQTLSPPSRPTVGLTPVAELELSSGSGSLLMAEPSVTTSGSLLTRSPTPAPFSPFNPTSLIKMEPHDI
How it was run: as §1

[14] = target: T9, ELK4 (Homo sapiens, UniProt P28324-2 1-405)
T9 sequence: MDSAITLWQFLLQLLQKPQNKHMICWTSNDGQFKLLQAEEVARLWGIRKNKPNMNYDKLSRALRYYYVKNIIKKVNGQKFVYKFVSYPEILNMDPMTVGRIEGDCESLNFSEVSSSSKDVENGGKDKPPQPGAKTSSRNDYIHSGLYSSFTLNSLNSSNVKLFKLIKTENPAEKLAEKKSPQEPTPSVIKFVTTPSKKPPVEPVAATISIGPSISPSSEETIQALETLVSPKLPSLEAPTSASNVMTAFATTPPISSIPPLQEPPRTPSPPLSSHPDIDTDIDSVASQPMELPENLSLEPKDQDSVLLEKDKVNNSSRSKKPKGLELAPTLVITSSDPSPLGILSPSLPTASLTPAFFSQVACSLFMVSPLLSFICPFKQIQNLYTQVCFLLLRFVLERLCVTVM
How it was run: as §1

[15] = target: T10, ETV2 (Homo sapiens, UniProt O00321 1-342)
T10 sequence: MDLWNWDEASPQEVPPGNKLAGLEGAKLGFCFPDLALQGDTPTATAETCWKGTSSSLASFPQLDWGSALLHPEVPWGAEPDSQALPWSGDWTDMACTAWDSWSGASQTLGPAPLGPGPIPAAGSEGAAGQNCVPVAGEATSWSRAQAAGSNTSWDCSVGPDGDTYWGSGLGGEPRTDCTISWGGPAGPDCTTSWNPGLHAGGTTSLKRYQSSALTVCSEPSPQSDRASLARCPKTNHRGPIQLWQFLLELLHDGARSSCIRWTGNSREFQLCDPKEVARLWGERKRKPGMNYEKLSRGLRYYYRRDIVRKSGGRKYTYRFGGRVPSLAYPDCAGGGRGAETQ
How it was run: as §1

[16] = target: T11, ELF3 (Homo sapiens, UniProt P78545 1-371)
T11 sequence: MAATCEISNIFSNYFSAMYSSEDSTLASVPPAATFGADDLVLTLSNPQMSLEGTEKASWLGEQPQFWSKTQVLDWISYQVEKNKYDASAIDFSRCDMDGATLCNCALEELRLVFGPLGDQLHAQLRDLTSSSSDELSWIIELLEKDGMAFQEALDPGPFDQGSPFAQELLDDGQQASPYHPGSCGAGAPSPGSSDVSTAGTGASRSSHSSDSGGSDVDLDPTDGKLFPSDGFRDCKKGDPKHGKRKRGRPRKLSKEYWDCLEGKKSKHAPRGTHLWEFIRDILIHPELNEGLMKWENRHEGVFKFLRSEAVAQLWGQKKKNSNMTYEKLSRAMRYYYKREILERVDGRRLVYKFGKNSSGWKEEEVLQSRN
How it was run: as §1

[17] = target: ETV1 (Homo sapiens, UniProt P50549 1-477)
ETV1, sequence (P50549 whole entry): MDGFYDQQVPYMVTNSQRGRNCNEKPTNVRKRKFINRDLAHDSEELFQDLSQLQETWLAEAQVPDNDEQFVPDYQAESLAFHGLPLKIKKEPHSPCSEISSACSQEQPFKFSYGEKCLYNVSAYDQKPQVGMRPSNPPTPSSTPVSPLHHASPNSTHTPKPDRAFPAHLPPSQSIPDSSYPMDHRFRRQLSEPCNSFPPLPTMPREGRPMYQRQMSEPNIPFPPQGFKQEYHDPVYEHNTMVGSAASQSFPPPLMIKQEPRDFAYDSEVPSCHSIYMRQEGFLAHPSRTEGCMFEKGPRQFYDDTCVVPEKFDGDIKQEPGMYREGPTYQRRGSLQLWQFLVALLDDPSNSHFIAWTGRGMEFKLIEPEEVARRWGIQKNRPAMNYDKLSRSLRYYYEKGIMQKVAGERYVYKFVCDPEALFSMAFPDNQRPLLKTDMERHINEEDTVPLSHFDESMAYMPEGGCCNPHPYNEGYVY
How it was run: as §1

| Sequence | binding signal [1] | binding signal [2] | binding signal [3] | binding signal [4] | binding signal [5] | binding signal [6] | binding signal [7] | binding signal [8] | binding signal [9] | binding signal [10] | binding signal [11] | binding signal [12] | binding signal [13] | binding signal [14] | binding signal [15] | binding signal [16] | binding signal [17] |
| --- | --- | --- | --- | --- | --- | --- | --- | --- | --- | --- | --- | --- | --- | --- | --- | --- | --- |
| CATGCC | 1.18 fold enrichment (6-mer frequency, TF over GST control) | 1.17 fold enrichment (6-mer frequency, TF over GST control) | 1.09 fold enrichment (6-mer frequency, TF over GST control) | 1.1 fold enrichment (6-mer frequency, TF over GST control) | 1.16 fold enrichment (6-mer frequency, TF over GST control) | 1.16 fold enrichment (6-mer frequency, TF over GST control) | 1.09 fold enrichment (6-mer frequency, TF over GST control) | 1.11 fold enrichment (6-mer frequency, TF over GST control) | 1.06 fold enrichment (6-mer frequency, TF over GST control) | 1.13 fold enrichment (6-mer frequency, TF over GST control) | 1.13 fold enrichment (6-mer frequency, TF over GST control) | 1.16 fold enrichment (6-mer frequency, TF over GST control) | 1.16 fold enrichment (6-mer frequency, TF over GST control) | 1.17 fold enrichment (6-mer frequency, TF over GST control) | 1.08 fold enrichment (6-mer frequency, TF over GST control) | 1.13 fold enrichment (6-mer frequency, TF over GST control) | 1.12 fold enrichment (6-mer frequency, TF over GST control) |
| GCCACT | 1.17 fold enrichment (6-mer frequency, TF over GST control) | 1.2 fold enrichment (6-mer frequency, TF over GST control) | 1.16 fold enrichment (6-mer frequency, TF over GST control) | 1.23 fold enrichment (6-mer frequency, TF over GST control) | 1.23 fold enrichment (6-mer frequency, TF over GST control) | 1.1 fold enrichment (6-mer frequency, TF over GST control) | 1.17 fold enrichment (6-mer frequency, TF over GST control) | 1.06 fold enrichment (6-mer frequency, TF over GST control) | 1.26 fold enrichment (6-mer frequency, TF over GST control) | 1.31 fold enrichment (6-mer frequency, TF over GST control) | 1.2 fold enrichment (6-mer frequency, TF over GST control) | 1.12 fold enrichment (6-mer frequency, TF over GST control) | 1.21 fold enrichment (6-mer frequency, TF over GST control) | 1.24 fold enrichment (6-mer frequency, TF over GST control) | 1.15 fold enrichment (6-mer frequency, TF over GST control) | 1.1 fold enrichment (6-mer frequency, TF over GST control) | 1.22 fold enrichment (6-mer frequency, TF over GST control) |
